# Compound activity (PubChem BioAssay)
# TDP1 cell noCPT: qHTS for Inhibitors of human tyrosyl-DNA phosphodiesterase 1 (TDP1): qHTS in cells in absence of CPT; DT40 Tdp1-/- hTDP1 cells, no CPT, ATP luminescence, 48 h; Potency, µM (highest dose often 46.2 µM), for the others: at the highest dose activity change, negative = growth inhibition, usual class: inhibitors; hit rate 15% among 420,000; AID 686978, 2013; further: potency means the concentration at half of the fitted maximal effect; nearly all actives have a fitted effect of over 55% in size
#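 Readout: luminescence from CellTiter-Glo after 30 min in the dark at RT. Cells: DT40 Tdp1-/- with stable hTDP1, 400/well. Exposure: compounds alone, ≥48 hr, 37 °C.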
# HT1080NT lethal: kills 2HG-producing HT-1080-NT fibrosarcoma cells. HT-1080-NT fibrosarcoma viability, CellTiter-Glo ATP luminescence, 48 h. Potency, µM (top dose mostly 46.1 µM), inactives show at the highest dose activity, negative = less viability, usual class: cytotoxic. hit rate 1.6% among 360,000. AID 686970;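 further: NT is the 2HG producing partner of a matched IDH1 knockdown line; potency means the concentration at half of the fitted maximal effect; 0% = DMSO-treated cells and -100% = media-only wells without cells; nearly all actives have a fitted effect of over 55% in size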
#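 Luminescent CellTiter-Glo readout after 48 hours of compound exposure at 37 degrees C defined viability of HT-1080-NT cells. Activity was normalized to DMSO wells and cell-free media wells; concentration-response curves were fitted and assigned curve classes.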
# IL-1B inflam inh: inflammasome signaling inhibition, IL-1 beta readout; THP-1 LPS/ATP IL-1B secretion, AlphaLISA, 16 h; stronger effect = lower value; activity change, % at 57.5 µM; hit rate 4.7% among 360,000; in the data active means activity change below about -50%; inconclusive means mostly about -30% to -49%
#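 THP-1 cells pretreated 1 hr with compounds (up to 57.5 uM final), then stimulated with LPS (250 ng/mL final) plus ATP (1.25 mM final); secreted IL-1B measured by AlphaLISA after 16 hr, decreased signal indicating inhibition.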
# uPA generation: cell surface uPA generation inhibition | cell surface uPA generation assay, qHTS | Potency, µM (top dose mostly 38.3 µM), for inactives: top-dose activity change, negative = inhibition, most hits filed as inhibitors | hit rate 0.31% among 330,000 | AID 540303; active means well fitted inhibition curve with a large enough effect; inconclusive means small, poorly fitted or top-dose-only effect; inactive means no such curve, though single readings can be large or run the other way; tested in mouse RAW 264.7 cells; further: potency means the concentration at half of the fitted maximal effect; nearly all actives have a fitted effect of over 55% in size
# DT40 TDP1 CPT: growth inhibition of DT40 Tdp1-/-;hTDP1 cells with camptothecin (screen for TDP1 inhibitors); chicken DT40 Tdp1-/-;hTDP1 cells + 20 nM CPT, ATP luminescence, 48 h; Potency, µM (titrated, usually from 46.2 µM), inactives show top-dose activity change, negative = growth inhibition, hits mostly inhibitors; hit rate 12% among 420,000; further: potency means the concentration at half of the fitted maximal effect; nearly all actives have a fitted effect of over 55% in size
#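 Chicken DT40 Tdp1-/- cells stably complemented with human TDP1 were seeded at 400 cells/well in medium containing 20 nM camptothecin, exposed to pin-transferred compounds, and grown at 37 °C for at least 48 hr. Viability was read as ATP luminescence.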
# HT1080 IDH1KD tx: toxicity to HT-1080 IDH1 knockdown cells (counter line). HT-1080 IDH1 knockdown viability, ATP luminescence, 48 h. Potency, µM (highest dose often 46.1 µM), without a hit: top-dose activity, negative = toxicity, hits mostly cytotoxic. hit rate 2% among 360,000. AID 686971;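 further: potency means the concentration at half of the fitted maximal effect; 0% = DMSO wells and -100% = cell-free medium wells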
#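 In this qHTS, HT-1080 cells depleted of IDH1 are exposed for 48 h at 37 °C to compound titrations. Toxicity is scored from CellTiter-Glo luminescence, with DMSO as full viability and medium alone as none.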
# * = called active by the depositor; ? = inconclusive; / = not tested or not shown; [ ] = another dose, or the depositor's remark. Only some compounds are listed: those with a hit (about 19% of all), similar ones and a draw of the others. Unless noted, the call rests on the fitted dose curve; in most records, active means well fitted curve in the direction sought with a large enough effect; inconclusive means small, poorly fitted or top-dose-only effect, or another doubt; inactive means no such curve, though single readings can be large; an effect the other way counts as inactive or inconclusive. Unless noted, on the % scale 0 is the no-effect control and ±100 the full control effect.
SMILES,TDP1 cell noCPT,HT1080NT lethal,IL-1B inflam inh,uPA generation,DT40 TDP1 CPT,HT1080 IDH1KD tx
Cc1ccc(Cl)cc1NC(=O)C1CCN(C(=O)c2cnn(-c3ccccc3)c2-n2cccc2)CC1,21µM*,/,/,/,-30%,/
Cc1nn(-c2ccccc2)c(C)c1[N+](=O)[O-],-5%,5%,20,-1%,-5%,4%
COC(=O)c1ccc(-c2ccc([C@H]3[C@H]4C=CC[C@@H](C)[C@@H]4C(=O)N3Cc3ccccc3)c(F)c2)cc1,3.3µM*,?,38,0%,6.5µM*,?
C[C@H](C[C@H](O)[C@H]1OC1(C)C)C1=C2C[C@H](O)C3[C@@]4(C)CCC(=O)C(C)(C)C4CC[C@]3(C)[C@@]2(C)CC1 (stereo not given in full),15µM*,?,-7,?,7.3µM*,?
COC(=O)c1ccc(C2Nc3c(C)cccc3-c3cc(C)nn32)cc1 (stereo not given),16µM*,/,/,/,?,/
COc1cc(C(=O)Nc2ccc(Nc3ccccc3)cc2)cc(OC)c1OC,?,-24%,-56*,-4%,?,-26%
N=c1c(C(=O)NCC2CCCO2)cc2c(=O)n3ccccc3nc2n1Cc1ccccc1 (stereo not given),1%,-1%,-22,-2%,-12%,-11%
CCc1cc(C(=O)N2CCOc3ccc(CN4CCN(Cc5ccccn5)CC4)cc3C2)no1,-16%,/,/,/,1%[9.04 µM],/
CCOc1ccc2nc(NC(=O)COC)sc2c1,-23%,8%,-16,-6%,-4%,14%
CC(=O)Nc1ccc(NC(=O)c2cccc(S(=O)(=O)N3CCCCCC3)c2)cc1,?,-27%,83,-21%,?,?
C[C@]12C(=O)N(c3ccc(C(F)(F)F)cc3)C(=O)N1[C@@H]1c3ccccc3OC[C@@H]1[C@H]2c1ccccc1,?,0%,-9,13%,23µM*,0%
COc1cc(C(O)c2nc(-c3ccccc3)cs2)ccc1F (stereo not given),6.5µM*,?,-20,/,7.3µM*,-77%
O=C(Nc1cc(Cl)cc(Cl)c1)c1ccc(F)c(S(=O)(=O)N2CCN(c3ccccc3F)CC2)c1,7.3µM*,/,/,/,5.8µM*,/
C[C@@H]1CN([C@H](C)CO)C(=O)CCCn2cc(nn2)CO[C@H]1CN(C)S(=O)(=O)c1ccc2ccccc2c1,-26%,-1%,23,/,-17%,-1%
COc1ccc2c(c1)CCC1C2CC[C@@]2(C)C(O)CCC12 (stereo not given in full),-3%,/,/,/,-21%,/
N#Cc1ccccc1Cn1cc(/C=N/Nc2ccc([N+](=O)[O-])cn2)c2ccccc21,23µM*,0%,-4,3%,?,0%
CCOC(=O)C1(CCc2ccccc2)CCN(Cc2nccn2CC)CC1,18µM*,?,6,5%,?,?
CCc1nc2ccc(C(=O)NCCCN3CCCC3=O)cn2c1N(C)Cc1ccc(OC)cc1,?,3%,0,/,16µM*,11%
Cc1ccc(S(=O)(=O)c2nnn3c2nc(NCc2ccc(F)cc2)c2sccc23)cc1,?,/,/,/,-13%,/
CC(=O)c1ccc(NC(=O)CSc2nc(=O)n(Cc3ccncc3)c3c2CCC3)cc1,-3%,/,/,/,-5%,/
C=CCN(c1ccccc1)S(=O)(=O)c1cccc(C(=O)N2CCN(c3ncccn3)CC2)c1,3.7µM*,9%,-2,-7%,6.5µM*,3%
CNC(=O)[C@H](C)[C@@H]1C[C@@]1(C)[C@@H](NC(=O)OCc1ccccc1)c1ccccc1,-25%,13%,-1,-3%,?,11%
Cc1nn(CC(=O)N(C)Cc2ccccc2)c(=O)c2cccn12,-2%,5%,9,0%,-9%,0%
CC1=NOC(=O)/C1=C\c1ccc(-c2cccc(Cl)c2)o1,5.2µM*,?,-100*,-6%,5.8µM*,18µM*
